Source: PubChem BioAssay AID701 (PCMD, 2007)
Among all 33,000 compounds or so, about 70 (0.2%) were called active. The list is a sample of the results. Values without a mark were called inactive. No stated cut-off is given here; in the data, active means inhibition above about 30%; inactive means the rest.

Each compound was assayed against Coagulation factor XII (Homo sapiens) (UniProt P00748) (assay: human FXIIa protease inhibitors, primary screen, biochemical, single well (AID 701;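 further: 0% = enzyme with vehicle only and 100% = no enzyme blank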)). Conditions: purified human FXIIa, AMC substrate fluorescence, 2 h; at 10 µM; stronger effect = higher value.
Chain of Coagulation factor XII (Homo sapiens) (P00748 20-372 limits assumed): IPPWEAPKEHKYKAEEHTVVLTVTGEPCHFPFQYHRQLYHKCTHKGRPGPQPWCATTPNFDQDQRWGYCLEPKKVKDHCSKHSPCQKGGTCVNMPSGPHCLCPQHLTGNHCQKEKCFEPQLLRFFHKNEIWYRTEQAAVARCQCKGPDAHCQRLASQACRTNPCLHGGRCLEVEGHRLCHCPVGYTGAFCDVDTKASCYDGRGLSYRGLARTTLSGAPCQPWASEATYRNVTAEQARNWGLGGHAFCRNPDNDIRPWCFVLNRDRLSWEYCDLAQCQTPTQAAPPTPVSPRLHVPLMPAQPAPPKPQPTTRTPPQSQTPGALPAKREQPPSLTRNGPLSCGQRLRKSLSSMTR
Chain of Coagulation factor XII (Homo sapiens) (P00748 373-615 limits assumed): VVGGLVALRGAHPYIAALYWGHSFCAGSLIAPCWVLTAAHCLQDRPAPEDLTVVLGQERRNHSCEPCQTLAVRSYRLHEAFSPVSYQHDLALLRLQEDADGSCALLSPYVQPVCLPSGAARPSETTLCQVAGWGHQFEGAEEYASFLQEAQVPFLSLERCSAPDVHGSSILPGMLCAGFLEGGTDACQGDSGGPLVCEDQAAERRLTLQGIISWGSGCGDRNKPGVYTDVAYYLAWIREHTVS

Compound | inhibition
Cc1nnc(OCC(=O)NCCC2=CCCCC2)c2ccccc12 | 11.9%
COC(=O)C(C)n1cnc2c(nnn2-c2cccc(Cl)c2)c1=O (configuration not stated) | 4.25%
C=CCNC(=O)C12CC3CC(C1)CC(C(=O)NCC=C)(C3)C2 | 5.41%
O=C(CNS(=O)(=O)c1ccc(Br)s1)N1CCN(C(=O)c2ccco2)CC1 | 5.22%
O=c1onc(-c2cccs2)n1Cc1ccccc1 | 2.91%
CC(=O)C1=C(C)NC(=O)NC1c1cc(Br)ccc1OCC#N (configuration not stated) | 6%
CC/C(O)=N\S(=O)(=O)c1ccc(N=NN(C)C)cc1 | 12.3%
O=C(c1cccc(N2CCCC2=O)c1)N1CCOCC1 | 8.03%
O=C(NCCCN1CCCCC1)c1ccc2c(c1)NC(=O)C(N1CCOCC1)S2 (configuration not stated) | 2.66%
COc1ccccc1CNS(=O)(=O)c1ccc(C)cc1 | -2.17%
Nn1c(SCC(=O)NC2CCCC2)nnc1-c1ccccc1F | 2.89%
CC(=O)c1cccc(NC(=O)N2CCCC2C(=O)NCCc2ccccc2)c1 (configuration not stated) | 6.02%
CC(=O)c1cccc(NC(=O)C2CCCN2S(=O)(=O)c2cccc3nsnc23)c1 (configuration not stated) | -30.9%
COc1ccc(C(=O)NNC(=O)c2cnccn2)cc1[N+](=O)[O-] | 6.61%
CSc1ccccc1NC(=O)c1cc(C2CC2)on1 | 5.73%
Cc1cc(C(=O)Nc2c(C)nn(Cc3ccccc3)c2C)on1 | 3.84%
Cc1nnc(NCCO)c2ccccc12 | -0.65%
O=C(NC1CCCCC1)c1ccc(CNc2c(N3CCOCC3)c(=O)c2=O)cc1 | 9.25%
CCS(=O)(=O)c1ccc2oc(SCC(=O)N3c4ccccc4CC3C)nc2c1 (configuration not stated) | 11.8%
CC(NC(=O)C1CCC(CNc2c(N3CCOCC3)c(=O)c2=O)CC1)c1ccccc1 (configuration not stated) | 4.59%
Cc1ccc(OC(=O)c2ccccc2C(=O)OCC(F)(F)C(F)F)cc1 | 5.93%
Cc1ccc(CS(=O)(=O)CCC(=O)NC2CC2)cc1 | 3.34%
O=C(OCC(=O)N1CCN(C(=O)c2ccco2)CC1)c1ccccc1Cc1ccccc1 | 3.88%
CC(C)CCNC(=O)CC1C(=O)N(Cc2ccccc2)C(C)c2nc3ccccc3n21 (configuration not stated) | 5.26%
CCCCCOC(=O)c1ccc(N2C(=O)C3C4C=CC(C4)C3C2=O)cc1 (configuration not stated) | -10.2%

Compound | inhibition
O=C(N1CCOCC1)N(Cc1ccccc1)c1ccccn1 | 1.36%
COC(=O)c1cc(OC)ccc1-c1ccc(OC)cc1 | 4.36%
COCCCNC(=O)CN1CCN(Cc2ccccc2Cl)C1=O | 13.3%
COCCNC(=O)COc1ccc(C)c(C)c1 | 5.6%
COC(=O)C1C(=O)NCC1c1ccc(C)cc1 (configuration not stated) | 4.77%
COc1ccc(C(=O)Nc2ccc(CN3CCOCC3)cc2)cc1 | -0.34%
COC(=O)c1ccccc1Sc1c(/C=N/OCc2ccc(Cl)cc2)c(C(F)(F)F)nn1C | 5.69%
CCSc1nc(-c2ccc(OC)cc2)cc(-c2ccc(OC)cc2)c1C#N | 12.5%
COC(=O)[C@@H](NC(=O)Nc1cc(Cl)ccc1C)C(C)C | -0.53%
O=C(OCC#CCSc1nnc(-c2ccncc2)o1)c1sc2ccccc2c1Cl | -11.2%
O=C(Cc1c(O)c2ccccc2[nH]c1=O)NCc1ccccc1 | -1.57%
Cc1ccc(S(=O)(=O)/N=C(\CN2CCOCC2)N2CCOCC2)cc1 | -13.1%
O=C(NCCCn1ccnc1)Nc1ccc(Cl)cc1Cl | -12%
Cc1cccc(NC(=O)CSc2nnc(-c3ccco3)o2)c1 | 7.32%
CCOc1ccc(N(CC(=O)NC2CCCCCC2)S(=O)(=O)c2c(C)[nH]c(=O)[nH]c2=O)cc1 | -0.15%
CCOc1ccc(NC(=O)c2ccccc2NS(C)(=O)=O)cc1 | 7.81%
COC(=O)CSc1nnc(-c2cccnc2)o1 | 4.99%
Cc1cccc(NC(=O)CSc2nc3c(c(=O)[nH]2)CCCC3)c1C | 7.72%
CCc1ccc(CNC(=O)C2CC(=O)N(CCc3ccc(C)cc3)C2)cc1 (configuration not stated) | -0.05%
O=C(O)CCC(=O)N(Cc1cccs1)Cc1cccs1 | -0.32%
Cn1c(SCC(=O)NC2CCCCC2)nnc1-c1cc2ccccc2o1 | -0.46%
CC(=O)c1c(C)n(-c2ccc(N(C)C)cc2)c2ccc(OCC(N)=O)cc12 | 8.5%
OC(COc1cccc2ccccc12)CN1CCN(c2ccccn2)CC1 (configuration not stated) | 9.54%
CCCn1c(C(Cc2ccccc2)NC(=O)COC)nc2ccccc21 (configuration not stated) | 7.07%
Cn1cc(S(=O)(=O)N2CCN(c3ccc(F)cc3)CC2)c(=O)n(C)c1=O | 3.88%

Compound | inhibition
Cc1cc(NC(=O)CS(=O)(=O)c2cn(C)c3ccccc23)no1 | 3.14%
Cn1c(=O)[nH]c(=O)c2c1nc(N1CCN(CCO)CC1)n2CCSc1nc2ccccc2s1 | 0.63%
CC(C)CNC(=O)CC(c1ccccc1)c1c(O)ccc2ccccc12 (configuration not stated) | 1.86%
C#CCN(N(C)c1ncc(C(F)(F)F)cc1Cl)S(=O)(=O)c1ccc2ccccc2c1 | 3.08%
COC(=O)c1ccccc1NC(=O)Cc1ccccc1OC | 1.04%
Cc1ccc(S(=O)(=O)N2CCC(C(=O)NCC3CCCO3)CC2)cc1 (configuration not stated) | 2.9%
O=C(CCCn1c(SCC(=O)c2ccccc2)nc2ccccc2c1=O)NCC1CCCO1 (configuration not stated) | 3.06%
Cc1ccc(NC(=O)CSCC(=O)N2CCOCC2)cc1 | 2.79%
Cc1ccc(C)c(N2C(=O)CS/C2=N\NC(=O)c2ccccc2Cl)c1 | 8.52%
O=C(CSCc1c(F)cccc1Cl)NCC1CCCO1 (configuration not stated) | 7.29%
COc1ccc(C)cc1NC(=O)CCS(=O)(=O)c1cccc2nonc12 | -14.7%
CCCc1noc2c1/C(=N\O)CCC2 | 8.44%
Cc1ccc(/C=N/NC(=O)Cn2nc(C)c(Br)c2C)o1 | 5.02%
Cn1nnc(NC(=O)CSc2ncn[nH]2)n1 | 2.58%
Cc1ccc2cc(CCNC(=O)c3ccc4c(c3)OCO4)c(=O)[nH]c2c1 | 7.29%
CCOc1cc2[nH]c(=S)n(Cc3ccc(C(=O)NCCOC)cc3)c(=O)c2cc1OCC | -2.63%
CCOC(=O)N1CCC(Nc2c(NCCCN3CCN(CC)CC3)c(=O)c2=O)CC1 | -0.96%
COc1cc(OC)c(-n2c(C)cc(C=O)c2C)cc1Cl | 3.21%
c1ccc(-n2nc3ccccc3n2)cc1 | 0.64%
CCOc1nc(NCCN2CCOCC2)nc(Nc2ccc(C)cc2)n1 | 2.85%
CCN(CC)CCn1c2ccc(Cl)cc2c2nc(C)sc21 | 5.85%
CCOC(=O)c1cnn(Cc2ccccc2Cl)c1N | -0.31%
Cc1nc2c(-c3ccc(F)cc3)c(C)nn2c(C)c1CCC(=O)NCc1ccco1 | 2.8%
CCOC(=O)/C(C#N)=C\c1c(C)cc(C)c(COC(C)=O)c1C | 14%
Cc1cc(NC(=O)CCC(=O)N(CC(=O)NCC2CCCO2)c2ccccc2C)no1 (configuration not stated) | 4.76%

Compound | inhibition
CCC(C)NC(=O)CSC1=Nc2ccccc2C2=NC(CCC(=O)NCc3ccco3)C(=O)N12 (configuration not stated) | 5.92%
Cc1cc(S(=O)(=O)NC2CCCCC2)ccc1OCC(=O)NCc1cccnc1 | -2.34%
O=P(c1ccc2c(c1)OCCO2)(N1CCOCC1)N1CCOCC1 | -11.5%
COc1ccc(C2=NOC3(CC(=O)N(c4ccc(C)cc4)C3=O)C2)cc1 (configuration not stated) | 12.1%
CCOc1ccc(NC(=O)Nc2cc(C)on2)cc1 | 6.76%
O=C(NC1CCCCC1)C1CC(=O)N(CCc2ccccc2)C1 (configuration not stated) | 1.77%
O=C(NCc1ccccc1)[C@@H]1CSC2c3ccccc3C(=O)N21 (some centres not stated) | 0.72%
Cc1ccc(-n2c(=O)cc(N3CCN(Cc4ccccc4)CC3)[nH]c2=O)cc1 | -11.3%
COCCn1c(SCc2nnc(-c3ccc(OC)c(OC)c3)o2)nc2sc3c(c2c1=O)CCC3 | 7.92%
Cc1csc(OCC(=O)Nc2ccc(C)c(C)c2)n1 | 7.64%
Cc1cccc(N2CCN(S(=O)(=O)c3ccc4[nH]c(=O)c(=O)[nH]c4c3)CC2C)c1 (configuration not stated) | 7.11%
CCCCCCOc1ccc(OC(=O)c2cccnc2)cc1 | 4.38%
CCc1ccccc1NC(=O)CN(C)S(=O)(=O)c1ccc2c(c1)c(=O)n(C)c(=O)n2C | -0.9%
CCn1c(CC(=O)Nc2ccc(C)cc2)nnc1SCC(=O)Nc1nc(C)cs1 | 3%
CCCc1nnc(NC(=O)c2cccs2)s1 | 4.48%
Cn1c(=O)c2c(SCC(=O)N3CCOCC3)nc(C3CC3)nc2n(C)c1=O | 5.78%
S=c1nccc(-c2cc(Cl)sc2Cl)[nH]1 | 3.01%
Cc1ccccc1CSCCNC(=O)c1ccc(Cl)c(S(=O)(=O)N2CCOCC2)c1 | -1.19%
CC(C)(C)c1ccc(OC2=CS(=O)(=O)c3ccccc32)cc1 | 6.47%
CCOc1ccc(C(=O)NCCCN2CCCC2=O)cc1 | 6.23%
COC(=O)c1cc(NC(=O)C2C3C=CC(C3)C2C(=O)O)cc(C(=O)OC)c1 (configuration not stated) | -2.18%
N#CC1=C(N)N(c2ccccc2)C2=C(C(=O)CCC2)C1c1ccccc1 (configuration not stated) | 6.03%
